The text below walks through data of PubChem BioAssay (NCI).

Compounds without any hit were thinned out: in the full panel of roughly 83,000, 20% have a hit.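 Assay: single dose, 48 h. Readout: percent growth (0 = no net growth; negative = cell death). Active: <10.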 A number with no mark means an inactive call. The source made the active and inactive calls.

Among the test systems are NCI-H23 lung; NCI-H226 lung; NCI-H322M lung; HOP-62 NSCLC; NCI-H460 lung; HOP-92 NSCLC; NCI-H522 lung; A549/ATCC NSCLC; 786-0 renal; COLO 205 colon; DU-145 prostate; K-562 leukemia; MALME-3M melanoma; MDA-MB-231 breast; RXF 393 renal; SF-268 CNS; SF-295 CNS; SF-539 CNS; UACC-257 melanoma; M14 melanoma.
Holding throughout (test): NCI-60 one-dose screen, 48 h (100 = growth as untreated, 0 = no growth, -100 = all killed)
Settings in all cases: 10 µM unless noted

`Brc1ccc2c(c1)c(-c1nc(-c3c[nH]c4ncccc34)cs1)cn2CCCN1CCCCC1`: the growth was 22.4% in the experiment with NCI-H23 lung; 71.2% in the experiment with NCI-H226 lung; 39.1% in the experiment on NCI-H322M lung; -66.7% (active) in the experiment with HOP-62 NSCLC; -67.7% (active) in the experiment on NCI-H460 lung; 31.7% with HOP-92 NSCLC. Also, the growth in the experiment on NCI-H522 lung is -3.42% (active); in the experiment with A549/ATCC NSCLC, -69.6% (active); in the experiment on 786-0 renal, -74.8% (active); in the experiment with COLO 205 colon, -77.4% (active); with DU-145 prostate, -44.4% (active); in the experiment on K-562 leukemia, -64.4% (active). Further, the growth in the experiment on MALME-3M melanoma was -45.9% (active); with MDA-MB-231 breast it was -43.3% (active); in the experiment on RXF 393 renal, 23.6%; in the experiment with SF-268 CNS, 7.71% (active); in the experiment on SF-295 CNS it was 27.3%; in the experiment with SF-539 CNS it was -77.6% (active). For the same molecule, the values for the growth in the experiment on UACC-257 melanoma and in the experiment on M14 melanoma were 66.1% and -81.4% (active), respectively.

With `C/C(=C(/c1ccccc1)c1ccc(N2C(=O)c3cccc4c(NCc5ccccc5)ccc(c34)C2=O)cc1)c1ccccc1`, the growth in the experiment with NCI-H23 lung is 89.8%; in the experiment with NCI-H226 lung, 89.1%; in the experiment with NCI-H322M lung, 97.6%; in the experiment on HOP-62 NSCLC it was 100%; in the experiment on NCI-H460 lung it was 99.8%; in the experiment on HOP-92 NSCLC, 89%. In addition, the growth with NCI-H522 lung is 93.1%; with A549/ATCC NSCLC, 92.6%; with 786-0 renal, 103%; in the experiment on COLO 205 colon it was 112%; in the experiment with DU-145 prostate, 101%; in the experiment on K-562 leukemia, 85.8%. Further, the growth is 96.3% in the experiment with MALME-3M melanoma; 96.1% in the experiment with MDA-MB-231 breast; 112% in the experiment on RXF 393 renal; 102% in the experiment on SF-268 CNS; 96.2% in the experiment on SF-295 CNS; 98.6% in the experiment with SF-539 CNS. In addition, the growth with UACC-257 melanoma was 106%; with M14 melanoma, 89.1%.

On to `C=C(C)[C@@H]1CC[C@]2(C(=O)N3CCN(C)CC3)CC[C@]3(C)[C@H](CC[C@@H]4[C@@]5(C)C/C(=C/c6ccc(C(F)(F)F)cc6)C(=O)C(C)(C)[C@@H]5CC[C@]43C)[C@@H]12`, for which the growth in the experiment with NCI-H23 lung is 99.2%; in the experiment with NCI-H226 lung, 101%; in the experiment on NCI-H322M lung it was 96.5%; in the experiment with HOP-62 NSCLC, 96.6%; in the experiment with NCI-H460 lung, 97.9%; in the experiment with HOP-92 NSCLC it was 78.1%. In addition, the growth is 94.4% with NCI-H522 lung; 92.6% with A549/ATCC NSCLC; 90.3% in the experiment on 786-0 renal; 105% with COLO 205 colon; 104% in the experiment with DU-145 prostate; 72.9% in the experiment on K-562 leukemia. Also, the growth with MALME-3M melanoma was 90.8%; in the experiment on MDA-MB-231 breast it was 94.9%; with RXF 393 renal, 97.4%; in the experiment on SF-268 CNS it was 92.8%; in the experiment on SF-295 CNS it was 101%; with SF-539 CNS, 88.6%. The values for the growth in the experiment with UACC-257 melanoma and with M14 melanoma were 98.5% and 94.8%, respectively.

In the case of `C=C(C)[C@@H]1CC[C@]2(/C=N/Nc3ccncc3)CC[C@]3(C)[C@H](CC[C@@H]4[C@@]5(C)CCCNC(C)(C)[C@@H]5CC[C@]43C)[C@@H]12`, the growth with NCI-H23 lung is 85.9%; in the experiment on NCI-H226 lung it was 87.7%; with NCI-H322M lung it was 102%; with HOP-62 NSCLC, 94.7%; in the experiment with NCI-H460 lung, 86.6%; with HOP-92 NSCLC, 55.6%. Besides, the growth in the experiment on NCI-H522 lung was 94.8%; in the experiment with A549/ATCC NSCLC, 78%; in the experiment on 786-0 renal, 99.8%; in the experiment with COLO 205 colon, 42.2%; with DU-145 prostate, 95.7%; in the experiment on K-562 leukemia, 7.55% (active). Also, the growth in the experiment with MALME-3M melanoma is 80.3%; in the experiment on MDA-MB-231 breast, 101%; with RXF 393 renal, 96.3%; in the experiment on SF-268 CNS, 97.2%; with SF-295 CNS, 99.1%; in the experiment on SF-539 CNS it was 88.7%. Besides, the growth in the experiment on UACC-257 melanoma is 94.7%; with M14 melanoma, 79.4%.

`Cc1cc(N(CCCNc2ccnc3cc(Cl)ccc23)Cc2ccco2)nc(Cl)n1`: the growth with NCI-H23 lung is 31.5%; in the experiment on NCI-H226 lung, 68.1%; in the experiment on NCI-H322M lung, 76.6%; in the experiment with HOP-62 NSCLC, 41.6%; in the experiment with NCI-H460 lung, 57.1%; with HOP-92 NSCLC, 27.1%. Besides, the growth in the experiment on NCI-H522 lung is 59.9%; with A549/ATCC NSCLC, 67%; in the experiment with 786-0 renal, 55.6%; with COLO 205 colon, 24.5%; in the experiment on DU-145 prostate, 71.6%; in the experiment on K-562 leukemia, 9.75% (active). Moreover, the growth was 74% with MALME-3M melanoma; 61.7% with MDA-MB-231 breast; 71.1% with RXF 393 renal; 72.7% with SF-268 CNS; 42.3% in the experiment on SF-295 CNS; 54.3% in the experiment on SF-539 CNS. In addition, the growth with UACC-257 melanoma was 59.9%; with M14 melanoma, 46.4%.

Consider `Cn1cc(-c2csc(-c3cn(CCNC(=O)OC(C)(C)C)c4ccc(F)cc34)n2)c2cccnc21`, for which the growth was 57% in the experiment on NCI-H23 lung; 50.8% in the experiment with NCI-H226 lung; 83.9% with NCI-H322M lung; 65.7% with HOP-62 NSCLC; 85.9% in the experiment on NCI-H460 lung; 49.2% in the experiment with HOP-92 NSCLC. Also, the growth in the experiment with NCI-H522 lung was 44.3%; with A549/ATCC NSCLC, 63.1%; in the experiment on 786-0 renal it was 88.1%; in the experiment with COLO 205 colon it was 67.5%; in the experiment on DU-145 prostate, 94.2%; in the experiment with K-562 leukemia, 56.4%. For the same molecule, the growth with MALME-3M melanoma is 83.2%; in the experiment on MDA-MB-231 breast it was 78.4%; with RXF 393 renal, 105%; with SF-268 CNS, 81.4%; in the experiment with SF-295 CNS it was 86.2%; in the experiment with SF-539 CNS, 81.7%. The growth in the experiment with UACC-257 melanoma is 94.2%; in the experiment on M14 melanoma it was 52.3%.

Take `CC(=O)O[C@H]1CC[C@]2(C)[C@H]3CC=C4[C@@H]5[C@H](C)[C@@H](C)CC[C@]5(C(=O)NCCNCCNCCN)CC[C@@]4(C)[C@]3(C)CC[C@H]2C1(C)C`: the growth with NCI-H23 lung was 94.6%; with NCI-H226 lung it was 90.5%; in the experiment on NCI-H322M lung, 87.6%; in the experiment on HOP-62 NSCLC, 86.2%; in the experiment with NCI-H460 lung, 76.8%; in the experiment on HOP-92 NSCLC, 55%. Besides, the growth in the experiment with NCI-H522 lung was 87.2%; in the experiment on A549/ATCC NSCLC, 73.8%; in the experiment on 786-0 renal, 84.5%; in the experiment with COLO 205 colon, 72.5%; with DU-145 prostate it was 89.8%; with K-562 leukemia it was 12%. The growth with MALME-3M melanoma was 59.3%; in the experiment on MDA-MB-231 breast it was 78%; with RXF 393 renal, 82.7%; with SF-268 CNS it was 84.1%; in the experiment with SF-295 CNS, 101%; in the experiment with SF-539 CNS, 84.4%. In addition, the growth was 98% with UACC-257 melanoma and 88.1% with M14 melanoma.

For the molecule `COc1ccc(C2(Cl)c3ccccc3N(c3ccccc3)c3ccccc32)cc1`, the growth was -14.8% (active) in the experiment on NCI-H23 lung; -27.8% (active) in the experiment with NCI-H226 lung; 9.96% (active) in the experiment with NCI-H322M lung; 8.43% (active) in the experiment with HOP-62 NSCLC; -55.2% (active) in the experiment on NCI-H460 lung; -14.7% (active) in the experiment on HOP-92 NSCLC. For the same molecule, the growth was -3.22% (active) in the experiment on NCI-H522 lung; 9.18% (active) in the experiment on A549/ATCC NSCLC; -48.8% (active) in the experiment with 786-0 renal; -42.8% (active) in the experiment on COLO 205 colon; 16.8% in the experiment on DU-145 prostate; 8.99% (active) in the experiment on K-562 leukemia. The growth with MALME-3M melanoma was -57% (active); in the experiment with MDA-MB-231 breast it was -23.8% (active); with RXF 393 renal it was -28.4% (active); in the experiment on SF-268 CNS, 15.4%; in the experiment on SF-295 CNS, -36.6% (active); in the experiment on SF-539 CNS, -20.3% (active). Further, the growth in the experiment on UACC-257 melanoma is -41.5% (active); in the experiment on M14 melanoma, -55.1% (active).
